Hits are enriched below; roughly 3% of the tested compounds scored in any of these assays.
MITF TRPM1 inh = MITF TRPM1 promoter inhibition in SK-MEL-5 cells; SK-MEL-5 TRPM1 promoter luciferase, 24 h; inhibition, % at 12.5 µM; actives 0.83% (n = 330,000); AID 488899;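 active means mean inhibition across replicates of 60% or more, whatever share of single replicates reaches that level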
Peg3 promoter = inhibitors of Peg3 promoter; HeLa PEG-Prom luciferase reporter, luminescence, overnight; inhibition, % at 20 µM; actives 1.7% (n = 360,000); AID 588405;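 active means inhibition of at least 50% at 20 µM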
KKLEB tox = counter-screen for CF NF-kB inhibitors: cytotoxicity | KKLEB CF airway cells viability, ATPlite luminescence, overnight; active compounds read low; cells stimulated with P. aeruginosa culture filtrate | activity change (cytotoxicity), % at 5 µM | actives 0.36% (n = 360,000) | AID 602141;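 active means corrected activity change at or below -50% at 5 µM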
HIF-2a inh = inhibitors of HIF-2a; AID 624352; actives 0.72% (n = 360,000); 786-0 RCC cells HIF-2a reporter, luciferase luminescence, overnight; inhibition, % at 18.8 µM;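 active means inhibition of the luminescence signal of 40% or more relative to plate controls, in a single-dose primary screen at 18.75 µM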
ABHD5 PLIN5 PPI = inhibitors of human ABHD5-perilipin-5 interaction; inhibition, % at 4 µM; Split G. princeps luciferase complementation, luminescence, 4 h; actives 0.78% (n = 360,000); AID 602281;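 active means inhibition above the mean inhibition across every tested compound plus 3 SD, cut at about 22% in these data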
Target sequence (Q00G26 whole entry, looked up): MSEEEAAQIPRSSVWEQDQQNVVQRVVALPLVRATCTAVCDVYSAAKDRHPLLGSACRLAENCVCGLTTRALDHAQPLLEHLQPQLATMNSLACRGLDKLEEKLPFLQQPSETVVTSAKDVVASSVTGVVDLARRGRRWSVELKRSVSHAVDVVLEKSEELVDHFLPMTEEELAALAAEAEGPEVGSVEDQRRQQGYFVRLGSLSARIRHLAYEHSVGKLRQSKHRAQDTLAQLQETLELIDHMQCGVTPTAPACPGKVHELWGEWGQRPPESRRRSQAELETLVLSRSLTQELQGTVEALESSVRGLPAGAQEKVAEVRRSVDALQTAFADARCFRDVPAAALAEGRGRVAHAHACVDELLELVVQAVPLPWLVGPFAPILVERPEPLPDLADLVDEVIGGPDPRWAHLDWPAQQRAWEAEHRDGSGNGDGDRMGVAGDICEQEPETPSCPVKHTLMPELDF
Target sequence (Q8WTS1 whole entry, looked up): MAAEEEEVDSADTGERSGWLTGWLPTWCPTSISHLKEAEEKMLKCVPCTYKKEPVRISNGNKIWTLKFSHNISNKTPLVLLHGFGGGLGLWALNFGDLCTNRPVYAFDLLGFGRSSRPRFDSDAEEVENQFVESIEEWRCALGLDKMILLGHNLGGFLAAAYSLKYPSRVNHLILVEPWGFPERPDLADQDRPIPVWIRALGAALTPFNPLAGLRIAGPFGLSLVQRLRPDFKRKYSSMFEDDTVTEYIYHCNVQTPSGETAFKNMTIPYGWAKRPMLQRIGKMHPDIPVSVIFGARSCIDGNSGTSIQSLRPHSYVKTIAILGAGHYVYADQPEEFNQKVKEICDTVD
CF NFkB block = blocks PAF-induced NF-kB reporter in cystic fibrosis cells; actives 0.86% (n = 360,000); inhibition, % at 5 µM; KKLEB NF-kB-GFP reporter, GFP fluorescence overnight;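 active means at least 50% inhibition at 5 µM, scaled per plate between neutral and stimulator controls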;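 further: PAF is a Pseudomonas aeruginosa culture filtrate used as stimulus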
CF NFkB inh conf = confirmation of cystic fibrosis induced NF-kB inhibitors | shares compounds with CF NFkB block | actives 64% (n = 1,300) | KKLEB CF airway cells, PAF-induced NF-kB-GFP fluorescence, overnight | inhibition, % at 5 µM; in the data active means inhibition above about 40%;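 further: stimulus PAF is a Pseudomonas aeruginosa filtrate and not platelet activating factor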
Of the large screens only hits and unclear results are named; the others gave an inactive call (follow-up assays come after a bar, where shown); ! = a repeat was not active.

CCCC1NC(=O)c2cccnc2-n2c1nc1ccc(Cl)cc1c2=O (stereo not given)	none (no result: MITF TRPM1 inh)
COc1cccc2sc(N3CCN(c4nc5ccccc5s4)CC3)nc12	CF NFkB block 56 | CF NFkB inh conf inactive
CCOC(=O)/C=C/[C@H]1CC(c2ccccc2)(c2ccccc2)CO1	none
c1ccc(N2CCN(c3ncnc4sc5c(c34)CCC5)CC2)cc1	CF NFkB block 59 | CF NFkB inh conf 42
C=CCOc1c(OC)cc(/C=N/Nc2cccc(C(=O)O)c2)c(Br)c1Br	CF NFkB block 62.2 | CF NFkB inh conf 67.4
CCN1CCN(Cc2ccc(NC(=O)c3ccc(C)c(NC(=O)c4cccc5[nH]ccc45)c3)cc2C(F)(F)F)CC1	CF NFkB block 54! | CF NFkB inh conf 49
O=C1c2ccccc2C2=Nc3ccccc3SC(c3ccc(Cl)cc3)C12 (stereo not given)	none
O=C(Nc1ccc([N+](=O)[O-])cc1)Nc1ccc(Cl)cc1F	CF NFkB block 51.6 | CF NFkB inh conf 45.9
CN(C(=O)COc1ccccc1C(=O)NCCOc1ccccc1)c1ccccc1	Peg3 promoter 106, CF NFkB block 57 | CF NFkB inh conf inactive
C[C@@H]1CCCCO[C@H](CN(C)Cc2ccc(Cl)c(Cl)c2)[C@H](C)CN([C@@H](C)CO)C(=O)c2cc(NC(=O)Nc3ccc(F)cc3)ccc2O1	none (no result: MITF TRPM1 inh)
CC(C)(C)OC(=O)NCCCCCNC(=O)c1nc[nH]c1C(=O)NCC(=O)OCc1ccccc1	Peg3 promoter 73.8, CF NFkB block 73.9 | CF NFkB inh conf 72.3
COc1ccc(NC(=O)Nc2cccc3c2O[C@H](CN(C)Cc2ccc(-c4ccccc4)cc2)[C@@H](C)CN([C@H](C)CO)C3=O)cc1	Peg3 promoter 94, CF NFkB block 59 | CF NFkB inh conf inactive
Cc1ccc(-c2c(C#N)c(N)n3c(nc4ccccc43)c2C#N)cc1	CF NFkB block 55 | CF NFkB inh conf 50
O=C(Nc1cccc(S(=O)(=O)N2CCCCC2)c1)Nc1ccc(Cl)cc1Cl	Peg3 promoter 52, CF NFkB block 58 | CF NFkB inh conf 67
c1ccc2sc(N3CCOCC3)nc2c1	none
COc1ccc(OC)c(-c2nnc3n2N=C(c2ccc(OC)c(OCC4CC4)c2)CS3)c1	MITF TRPM1 inh 65, ABHD5 PLIN5 PPI 23, CF NFkB block 60 | CF NFkB inh conf 84
CCN1CCN(Cc2ccc(NC(=O)c3ccc(C)c(NC(=O)c4nccn4C)c3)cc2C(F)(F)F)CC1	none
O=C(O)c1ccc(COc2ccc(CO)cc2Cl)cc1	none
COc1ccc(C2=Nn3c(nnc3-c3ccccc3OC)SC2)cc1OC1CCOC1 (stereo not given)	MITF TRPM1 inh 63, CF NFkB block 58 | CF NFkB inh conf 81
c1cncc(CNc2ncnc3ccc(-c4ccc5c(c4)OCCO5)cc23)c1	none
O=C(Nc1ccc(N2CCN(C(=O)c3ccccc3F)CC2)cc1)c1cncc(Br)c1	CF NFkB block 68.9 | CF NFkB inh conf 76.3
COC(=O)C(C(=O)OC)c1ncccc1NS(=O)(=O)c1ccc(C)cc1	none (no result: MITF TRPM1 inh, Peg3 promoter, KKLEB tox, CF NFkB block)
CCc1ccc(/C=C2/C(=O)N(c3ccccc3)C(=S)N2CC(=O)OC)s1	none
CCc1nc2c(sc3nc4c(cc32)COC(C)(C)C4)c(=O)n1Cc1ccccc1	none
CCN(Cc1ccncc1)C(=O)c1ccc2c(c1)S(=O)(=O)c1ccccc1C2=O	none
COc1cccc(-c2ccc3ncnc(NCc4cccc(C)c4)c3c2)c1	CF NFkB block 69 | CF NFkB inh conf 62
Cc1ccc(CSc2nccc(-c3c(C)nc4ccccn34)n2)cc1	CF NFkB block 50.4 (no result: MITF TRPM1 inh) | CF NFkB inh conf 63.1
O=c1[nH]c(C2CCN(S(=O)(=O)c3ccc4c(c3)OCCO4)CC2)nc2c1nnn2Cc1cccc(F)c1	none (no result: MITF TRPM1 inh)
Cc1cccc(C(=O)N[C@H](C(=O)Nc2nc3ccccc3[nH]2)C(C)C)c1	CF NFkB block 66 | CF NFkB inh conf 83
C[C@@H]1C[C@H]2[C@@H]3CCC4=CC(=O)C=C[C@]4(C)[C@@]3(F)[C@@H](O)C[C@]2(C)[C@@]1(O)C(=O)CO	CF NFkB block 71 | CF NFkB inh conf inactive
CCCS(=O)(=O)NC(=O)C1(C)CCCN(C(=O)c2ccccc2C(F)(F)F)C1 (stereo not given)	none (no result: MITF TRPM1 inh)
CCOC(=O)C1=C(C)Nc2ccccc2N=C1NC(=O)c1oc2ccccc2c1COC	Peg3 promoter 65, CF NFkB block 55 | CF NFkB inh conf 58
CCC(C(=O)Nc1cccc(S(=O)(=O)N(C)c2ccccc2)c1)c1ccccc1 (stereo not given)	none
Nc1ccn([C@@H]2O[C@H](C(=O)Nc3ccc(Oc4ccccc4)nc3)[C@@H](O)[C@H]2O)c(=O)n1	none (no result: MITF TRPM1 inh)
Cc1ccc(-c2ccc(CN3C(C(C)C)C(=O)N(Cc4cn(CCC5OCCO5)nn4)CCS3(=O)=O)cc2)c(C)c1 (stereo not given)	CF NFkB block 65 (no result: MITF TRPM1 inh) | CF NFkB inh conf inactive
O=C(O)c1ccc(NS(=O)(=O)c2ccc3c(c2)C(=O)c2ccccc2C3=O)cc1	none
O=C1C2C(c3ccccc3)CC=CC2[C@H](c2ccc3ccccc3c2)N1Cc1ccccc1 (stereo not given in full)	CF NFkB block 55 | CF NFkB inh conf 43
CCN1CCN(C(=O)/C=C/c2ccc(C)o2)CC1	none
O=C(COc1cc(O)c2c(=O)cc(-c3ccccc3)oc2c1)c1ccccc1	none
O=C(CNC(=O)c1ccccc1)NCCCSc1ccccc1	none
CC(C)OC(=O)c1cccc(C(=O)Nc2cccc(NC(=O)c3cccc(C(=O)OC(C)C)n3)n2)n1	CF NFkB block 57 | CF NFkB inh conf 62
Cc1ccc(S(=O)(=O)/N=C2/C=C(C3C(=O)CC(C)(C)CC3=O)C(=O)c3ccccc32)cc1	none
CCn1c(/C=C/c2ccc(O)cc2)nc2ccccc2c1=O	none
NC(=O)c1cc2ccc(O)cc2oc1=Nc1ccccc1	CF NFkB block 82 | CF NFkB inh conf 83
Cc1ccc(-c2ccc(CN3C(C)C(=O)N(Cc4cn(CC5CCCCC5)nn4)CCS3(=O)=O)cc2)cc1 (stereo not given)	CF NFkB block 76 (no result: MITF TRPM1 inh) | CF NFkB inh conf inactive
c1csc(Cc2nn3c(-c4ccncc4)nnc3s2)c1	CF NFkB block 50 | CF NFkB inh conf 49
COCCN1Cc2cccc(C(=O)Nc3cccc(-c4nc5ccccc5[nH]4)c3)c2C1=O	CF NFkB block 57 | CF NFkB inh conf 68
CC(C)c1nc2n[nH]c(N)c2c2c1CCCC2	CF NFkB block 50 | CF NFkB inh conf inactive
CC(=O)[C@@]1(O)CC[C@H]2[C@@H]3C[C@H](C)C4=CC(=O)CC[C@]4(C)[C@H]3CC[C@@]21C	CF NFkB block 54 | CF NFkB inh conf inactive
Cc1ccc(/C(=C\CN2CCCC2)c2ccccn2)cc1	CF NFkB block 50.8 | CF NFkB inh conf inactive
Cn1c(=O)c2c(nc(Oc3ccc4ccccc4c3)n2C)n(C)c1=O	CF NFkB block 55 | CF NFkB inh conf 69
Cn1nc(C(=O)OCC(=O)Nc2ccc3ccccc3c2)c2ccccc2c1=O	none

Source: PubChem (several laboratories)
